# Results from PubChem BioAssay AID1571 (National Center for Advancing Translational Sciences (NCATS), 2009).
# Records with an inconclusive call do not appear. A call without a number means that no potency is given here. Unmarked numbers belong to inactive results. Activity calls are given as the source filed them. The call rests on the fitted dose curve; in most records, active means well fitted curve in the direction sought with a large enough effect; inconclusive means small, poorly fitted or top-dose-only effect, or effect the other way; inactive means flat fitted curve, though single readings scatter.
# Test: Total Fluorescence Confirmation Counterscreen for Inhibitors of the Interaction of Thyroid Hormone Receptor and Steroid Receptor Coregulator 2, Fluorescein Fluoroprobe
# Conditions: TRbeta/SRC2-fluorescein mix, total fluorescence interference; series mostly up to 92.2 µM
# Procedure, shortened: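 Counterscreen flagging optical interferers: compound incubated 5 hr at ambient temperature with 0.6 uM human TRbeta LBD, 20 nM fluorescein-SRC2 peptide and 1 uM T3. Readout is total fluorescence computed as S + 2P; concentration-response % activity reported.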
SMILES,Potency,"total fluorescence change, positive = fluorescent"
Cc1[nH][nH]c(=O)c1C(c1ccc(-c2ccccc2C(=O)O)o1)c1c(C)[nH][nH]c1=O,inactive,–
COc1cc(NCCCC(C)N)c2ncccc2c1 (stereo unspecified),–,-9.55% [at 11.6 µM]
CC1(C)CC(=O)C(N=Nc2cccc(S(=O)(=O)N3CCOCC3)c2)=C(O)C1,inactive,–
O=C(O)C1C2C=CC(O2)C1C(=O)Nc1ccc(S(=O)(=O)N2CCc3ccccc32)cc1 (stereo unspecified),–,3.65% [at 11.6 µM]
Cc1cccc(S(=O)(=O)c2cn(Cc3ccccc3)c3cc(N4CCC(C)CC4)c(F)cc3c2=O)c1,inactive,–
Cn1c(=O)[nH]c2nnc(-c3ccc(Cl)c(Cl)c3)nc2c1=O,inactive,–
Nc1cnccc1C(=O)O,inactive,–
Cc1ccc2c(CC(=O)Nc3c(C(=O)c4ccc(F)cc4)oc4ccccc34)coc2c1C,inactive,–
O=C(/C=C/c1ccco1)NC(=S)Nc1cc(C(F)(F)F)ccc1N1CCOCC1,inactive,–
CCOc1ccc(NC(=O)C(c2ccccn2)N(C(=O)CCl)c2ccc(F)cc2)cc1 (stereo unspecified),–,17.5% [at 5.76 µM]
Nc1cc(-c2ccccc2)c[nH]c1=O,39.8 µM [fluorescent] (active),–
COc1cc(C(c2c(C)[nH][nH]c2=O)c2c(C)[nH][nH]c2=O)ccc1OC(=O)c1ccccc1OC,inactive,–
O=C(Nc1nc2ccc(Cl)cc2s1)c1ccc(N2CCCCC2)c([N+](=O)[O-])c1,inactive,–
O=c1cc(C23CC4CC(CC(C4)C2)C3)[nH][nH]1,inactive,–
Cc1cccc(Cn2c(C(=O)OC(C)C)cc3c2ccn3C)c1,–,8.18% [at 5.76 µM]
CCc1ccc2c(c1)c1nc(C)sc1n2CC,inactive,–
O=C1CNC(=S)N1c1nc(-c2ccccc2)cs1,–,7.24% [at 0.0112 µM]
CC(=O)NC1N=C(C)N(c2ccccc2)C1=O (stereo unspecified),inactive,–
CN1N=C(C(C)(C)C)CC1=O,inactive,–
COc1ccc(CN2C(=O)Cc3c2nc(N)c2c(N)nc(N4CCCCC4)c(C#N)c32)cc1,inactive,–
COc1ccc(-c2nc(CS(=O)CC(=O)NCc3ccccn3)c(C)o2)cc1 (stereo unspecified),39.8 µM [fluorescent] (active),–
